Experimental data taken from the supplement of paper PMC10646978.
± gives the standard deviation.

Assays:
Conditions in all cases: modulator concentration 10 µM
[1] = tested on: RAW-Dual (murine macrophage reporter line); test: NF-kB reporter (SEAP) activity fold change vs agonist alone; higher = enhanced NF-kB activity
Summary of the method: (§1)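 In 384-well plates holding 50 000 RAW-Dual murine macrophage reporter cells per well, compound at 10 μM final was pre-incubated for 1 hour at 37 °C, after which a PRR agonist was added overnight. Supernatant SEAP read with QUANTI-Blue at 620 nm absorbance reported NF-κB, and Lucia luciferase read with QUANTI-Luc luminescence reported IRF. Fold change values come from dividing each reporter signal by the mean of agonist-only control wells on the same plate, averaged over replicate plates with propagated errors.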

[2] = tested on: RAW-Dual (murine macrophage reporter line); test: IRF reporter (Lucia luciferase) activity fold change vs agonist alone; higher = enhanced IRF activity
Summary of the method: as §1

[3] = tested on: RAW-Dual (murine macrophage reporter line); test: viability score (confluency relative to resting cells, overnight) (fraction); higher = more viable, active = viable (0.7 or more)
Summary of the method: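 Compound was added at a final 10 μM to RAW-Dual macrophages in 384-well plates and left overnight. Confluency was imaged with IncuCyte, and two masks were generated in IncuCyte software over all imaged wells. Each viability score is confluency relative to resting cells, and a compound met the cutoff only when both masks were above 70% of resting cells.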

[4] = agonist: CpG ODN 1826 0.5 ug/mL

| SMILES | NF-kB reporter [1, 4] | NF-kB reporter ([1]; agonist: LPS 0.1 ug/mL) | NF-kB reporter ([1]; agonist: MPLA […]) | IRF reporter ([2]; agonist: 3'3'-cGAMP 10 ug/mL) | IRF reporter ([2]; agonist: LPS 0.1 ug/mL) | IRF reporter ([2]; agonist: MPLA […]) | viability score [3] |
| --- | --- | --- | --- | --- | --- | --- | --- |
| O=C(Nc1ccc(S(=O)(=O)N2CCOCC2)cc1)c1ccc(Br)s1 | 1.14 ± 0.13 | 1.02 ± 0.092 | 1.01 ± 0.029 | 0.521 ± 0.021 | 1.05 ± 0.065 | 1.12 ± 0.12 | 0.995 (active) |
| CCN(CC)c1ccc(C=NNC(=O)c2ccccc2C)c(O)c1 | 2.52 ± 0.2 | 1.41 ± 0.092 | 3.2 ± 0.13 | 0.442 ± 0.032 | 0.974 ± 0.11 | 0.721 ± 0.15 | 0.444 (inactive) |
| CO[C@@]1(NC(=O)CSCC#N)C(=O)N2C(C(=O)[O-])=C(CSc3nnnn3C)CS[C@@H]21 [Prestw-700] | 0.993 ± 0.095 | 1.02 ± 0.088 | 0.927 ± 0.063 | 1 ± 0.033 | 1.47 ± 0.13 | 1.24 ± 0.12 | 0.997 (active) |
| CCN1CC(CCN2CCOCC2)C(c2ccccc2)(c2ccccc2)C1=O.Cl.O (stereo not given) | 1 ± 0.15 | 1.19 ± 0.24 | 1.79 ± 0.72 | 0.919 ± 0.028 | 1.37 ± 0.43 | 1.03 ± 0.083 | 1 (active) |
| CCCCn1c(CNC(=O)c2cccs2)nc2ccccc21 | 0.926 ± 0.077 | 0.98 ± 0.06 | 1.03 ± 0.061 | 1.03 ± 0.06 | 1.15 ± 0.093 | 0.921 ± 0.15 | 0.983 (active) |
| Cc1ccc(-c2nc(O)nc3ccccc23)cc1 | 1.28 ± 0.37 | 1.11 ± 0.086 | 1.07 ± 0.086 | 0.786 ± 0.054 | 0.967 ± 0.14 | 0.966 ± 0.11 | 0.931 (active) |
| CCOc1nc2cccc(C(=O)OC(C)OC(=O)OC3CCCCC3)c2n1Cc1ccc(-c2ccccc2-c2nnn[nH]2)cc1 (stereo not given) | 0.672 ± 0.089 | 0.762 ± 0.062 | 0.976 ± 0.092 | 1.1 ± 0.051 | 1.31 ± 0.089 | 1.47 ± 0.13 | 1.02 (active) |
| C/C(O)=C(\C#N)C(=O)Nc1ccc(C(F)(F)F)cc1 | 0.861 ± 0.037 | 1.04 ± 0.084 | 1.01 ± 0.074 | 0.855 ± 0.044 | 1.24 ± 0.26 | 1.4 ± 0.58 | 1 (active) |
| Cc1ccc(-c2cc(NC(=O)c3ccc([N+](=O)[O-])cc3)[nH]n2)cc1 | 1.43 ± 0.11 | 1.04 ± 0.059 | 1 ± 0.061 | 0.869 ± 0.066 | 1.78 ± 0.3 | 1.82 ± 0.13 | 0.971 (active) |
| O=C1C(CCC(O)c2ccc(F)cc2)C(c2ccc(O)cc2)N1c1ccc(F)cc1 (stereo not given) | 1.09 ± 0.085 | 0.898 ± 0.16 | 1.04 ± 0.098 | 0.942 ± 0.034 | 1.16 ± 0.2 | 1.18 ± 0.25 | 1.01 (active) |
| CCOC(=O)C1=C(C)NC(C)=C(C(=O)OCC)C1c1cccs1 | 0.836 ± 0.23 | 0.998 ± 0.089 | 0.965 ± 0.12 | 0.929 ± 0.071 | 1.09 ± 0.3 | 1.08 ± 0.25 | 0.978 (active) |
| CC1CN(Cc2ccccn2)CCC1=O (stereo not given) | 0.988 ± 0.11 | 0.993 ± 0.064 | 1.03 ± 0.062 | 0.978 ± 0.027 | 1.58 ± 0.23 | 1.17 ± 0.12 | 1.01 (active) |
| Cc1ccc(-c2ccc3nnc(CCC(=O)NCc4ccc(C(F)(F)F)cc4)n3n2)cc1C | 0.671 ± 0.041 | 1.04 ± 0.086 | 1.04 ± 0.07 | 0.747 ± 0.047 | 1.15 ± 0.23 | 1.16 ± 0.41 | 0.94 (active) |
| CN1CCN(c2ccc(C(=O)Nc3n[nH]c4ccc(Cc5cc(F)cc(F)c5)cc34)c(NC3CCOCC3)c2)CC1 | 0.971 ± 0.043 | 1.21 ± 0.097 | 1.87 ± 0.11 | 0.129 ± 0.0061 | 0.482 ± 0.14 | 0.465 ± 0.13 | 0.947 (active) |
| Cc1ccccc1C(OCCN(C)C)c1ccccc1.O=C(O)CC(O)(CC(=O)O)C(=O)O (stereo not given) | 1.35 ± 0.36 | 1.34 ± 0.23 | 2.11 ± 1 | 0.582 ± 0.024 | 1.51 ± 0.14 | 1.25 ± 0.12 | 0.981 (active) |
| CCN(CC)CCNc1ccc(CO)c2sc3ccccc3c(=O)c12 [Prestw-355] | 0.178 ± 0.01 | 0.705 ± 0.065 | 1.09 ± 0.14 | 0.408 ± 0.024 | 0.964 ± 0.13 | 1.97 ± 0.17 | 0.907 (active) |
| C=CCn1c(=N)n(CC(O)c2ccco2)c2ccccc21.Cl (stereo not given) | 1.15 ± 0.13 | 0.961 ± 0.1 | 1.21 ± 0.056 | 1.07 ± 0.17 | 1.03 ± 0.043 | 0.936 ± 0.061 | 1 (active) |
| COc1ccc(CN(CCN(C)C)c2ccccn2)cc1.O=C(O)/C=C\C(=O)O | 0.568 ± 0.15 | 1 ± 0.053 | 1.01 ± 0.094 | 0.834 ± 0.073 | 0.773 ± 0.13 | 0.78 ± 0.087 | 0.946 (active) |
| CCN(CC)CC#CC(OC)(c1ccccc1)c1ccccc1.Cl | 0.356 ± 0.088 | 0.414 ± 0.063 | 0.47 ± 0.082 | 0.549 ± 0.019 | 1.16 ± 0.16 | 1.29 ± 0.23 | 0.148 (inactive) |
| Cc1cc(CNC(=O)CCc2ccc(S(C)(=O)=O)cc2)c(C)o1 | 1.24 ± 0.44 | 1.03 ± 0.084 | 1.04 ± 0.066 | 0.928 ± 0.046 | 0.97 ± 0.18 | 1 ± 0.11 | 0.999 (active) |
| CC(=O)Nc1ccc(S(=O)(=O)N2CCCc3ccccc32)cc1 | 1.15 ± 0.092 | 0.888 ± 0.081 | 1.09 ± 0.1 | 1.13 ± 0.043 | 1.27 ± 0.24 | 1.54 ± 0.32 | 0.984 (active) |
| O=C(Nc1ccc([N+](=O)[O-])cc1)c1cc(Cl)ccc1O | 1.14 ± 0.18 | 1.02 ± 0.088 | 0.841 ± 0.081 | 0.905 ± 0.033 | 1.17 ± 0.11 | 1.28 ± 0.17 | 0.991 (active) |
| CC(=O)N1CCC(C(=O)NCc2cccnc2-c2cnn(C)c2)CC1 | 1.02 ± 0.11 | 1.06 ± 0.11 | 0.903 ± 0.099 | 1.04 ± 0.095 | 1.18 ± 0.074 | 1.15 ± 0.25 | 0.995 (active) |
| O=C(Cn1ncccc1=O)N1Cc2cnc(N3CCOCC3)nc2C1 | 0.942 ± 0.082 | 1.1 ± 0.1 | 0.938 ± 0.042 | 0.956 ± 0.058 | 1.16 ± 0.21 | 1.09 ± 0.31 | 0.998 (active) |
| COc1ccc(C=NNC(=O)CSc2nnc(-c3ccncc3)n2-c2ccccc2)cc1OC | 1.05 ± 0.12 | 1 ± 0.1 | 0.962 ± 0.034 | 0.954 ± 0.05 | 1.04 ± 0.07 | 1.01 ± 0.12 | 0.998 (active) |
